This passage reports Potency results from PubChem BioAssay (Tox21).

Calls of active or inactive are those of the source. A call without a number means that no potency is given here. Calls follow the shape of the dose curve; as a rule, active = well fitted activation curve with a large enough effect in the repeat runs; inconclusive = weak or mixed curves; inactive = flat fitted curve, though single readings scatter.

KiSS-1 receptor (Homo sapiens), sequence (Q969F8 whole entry, looked up): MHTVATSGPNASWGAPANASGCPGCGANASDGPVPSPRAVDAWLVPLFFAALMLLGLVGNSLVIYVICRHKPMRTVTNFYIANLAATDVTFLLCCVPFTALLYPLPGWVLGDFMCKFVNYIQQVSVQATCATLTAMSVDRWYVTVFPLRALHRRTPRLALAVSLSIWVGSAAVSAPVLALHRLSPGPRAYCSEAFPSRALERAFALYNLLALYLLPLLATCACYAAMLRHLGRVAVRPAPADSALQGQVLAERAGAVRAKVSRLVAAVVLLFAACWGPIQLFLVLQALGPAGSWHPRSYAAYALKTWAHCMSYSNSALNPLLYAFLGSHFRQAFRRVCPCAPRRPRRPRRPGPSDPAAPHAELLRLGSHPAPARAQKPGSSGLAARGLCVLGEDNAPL

The assay addresses KiSS-1 receptor (Homo sapiens) (UniProt Q969F8). As to the kind of experiment: Human kisspeptin (KISS1R) small molecule agonists, calcium flux assay in KISS1R-HEK293 cells (AID 1920064). To be noted: KISS1R-HEK293, calcium flux fluorescence, agonist; series mostly up to 76.8 µM. An excerpt: National Center for Advancing Translational Sciences [NCATS]
Division of Preclinical Innovation [DPI]
U.S. Environmental Protection Agency [EPA]
National Institutes of Environmental Health Sciences [NIEHS]
National Toxicology Program [NTP]
U.S. Food and Drug Administration [FDA]
Kisspeptin and its receptor KISS1R play key roles in mammalian reproduction due to their involvement in the onset of puberty and control of the hypothalamic-pituitary-gonadal axis such as regulates GnRH release from the hypothalamus. The kisspeptin/KISS1R system also plays a direct role in peripheral organs (including the ovary, testis, uterus, and placenta) and is implicated in reproductive diseases such as miscarriage and polycystic ovary syndrome (PCOS). Abnormal KISS1R activity is associated with abnormal puberty, infertility, endometriosis, and hormone-dependent tumors. The KISS1 receptor (KISS1R, also called GPR54), a G-protein-coupled receptor (GPCR), acts (through phospholipase C) to increase intracellular inositol trisphosphate and then release intracellular calcium stores. Cell-based KISS1R-HEK293 assay is using HEK293 cells that have been genetically engineered to express the human KISS1R, which activity can be measured by calcium signaling. A compound/drug can activate (agonist) KISS1R that can be monitored by levels of intracellular calcium.
KISS1R-HEK293 cells developed by Codex Corp contain human KISS1R gene, which was stably integrated into HEK 293 cells. The compound activation can be detected by fluorescence intensity via calcium flux assay. This cell line has been used to screen the Tox21 10K compound library to identify agonists of KISS1R.
KISS1R-Hek293 cells were dispensed at 1500 cells/4uL/well in 1536-well black wall/clear bottom plates using a multidrop dispenser. After the assay plates were incubated at a 37 C/5% CO2 incubator for 18 hours, 4 microL of Calcium Dye Solution was added to each well. The plates were incubated at 37 C for 1 hour. And then 23 nL of compounds dissolved in DMSO, positive controls, or DMSO only was transferred to the assay plate by a pin tool station. The fluorescence intensity in the plates was measured using FDSS 7000EX kinetic plate reader with a filter set of Ex/Em=480/540 for 3 min at 1 sec intervals. Each test compound was measured at 15 concentrations and in triplicates.
On the technique in general: Calcium assays in cells follow changes in intracellular calcium, usually with a dye or a luminescent sensor.
In the case of `C[Si](Cn1cncn1)(c1ccc(F)cc1)c1ccc(F)cc1`, the Potency entry is “inactive”. For `CCCCCCCCCCCCCCCC[n+]1ccccc1` the value was “inactive”; for `CN(C)NC(=O)CCC(=O)O`, “inactive”; for `C=CCN(CC=C)C(=O)C(Cl)Cl`, “inactive”. As for `c1ccoc1`, the Potency result was “inactive”. As to `CCCCCCCCCl`, the Potency entry is “inactive”. `N#CCc1ccccc1`: the Potency entry is “inactive”. As to `Oc1ccc(Cl)cc1Cl`, the Potency entry is “inactive”. The value for `CC(C)OC(=S)S` was “inactive”; that for `Oc1ccccc1Cl` was “inactive”. For `CN(C)CCO` the value was “inactive”; for `Nc1ccc(Oc2ccc(N)cc2)cc1`, “inactive”; for `Cc1ccc(N)cc1Cl`, “inactive”.

Regarding `ClC(Cl)=C(c1ccc(Cl)cc1)c1ccc(Cl)cc1`, the Potency result was “inactive”.

Regarding `[O]=[Cr](=[O])([OH])[O][Cr](=[O])(=[O])[OH]`, the Potency entry is “inactive”. For `[O-][Cl+]O` the value was “inactive”; for `O=C/C(Cl)=C(/Cl)C(=O)O`, “inactive”.

Take `C=C(C)CCl`: the Potency entry was “inactive”. As for `CN(C)C(=O)Nc1ccc(Cl)cc1`, the Potency entry was “inactive”. For `CCCCCCCCCCBr` the value was “inactive”; for `CC(C)(C)C(=O)C(Cl)Cl`, “inactive”.

Consider `CC(=O)O`, for which the Potency result was “inactive”. Regarding `Nc1ncn[nH]1`, the Potency result was “inactive”. The value for `CC(=[OH+])/C=C(/C)[O-].CC(=[OH+])/C=C(\C)[O-].CC(=[OH+])/C=C(\C)[O-].[Al]` was “inactive”.

As for `ClC(Cl)(Cl)Br`, the Potency entry is “inactive”. For `OC(c1ccc(Cl)cc1)(c1cncnc1)c1ccccc1Cl` (stereo not given), the Potency result was “inactive”.

Consider `OCCOCCO`, for which the Potency entry is “inactive”.

With `CCOC(=O)N(C)N=O`, the Potency entry is “inactive”. `COP(=S)(OC)Oc1ccc(S(=O)(=O)N(C)C)cc1`: the Potency result was “inactive”.

As to `N#Cc1ccccc1N`, the Potency result is “inactive”. As for `CC(C)(OOC(C)(C)c1ccccc1)c1ccccc1`, the Potency entry was “inactive”. The value for `O=C(NC(=O)c1c(F)cccc1F)Nc1ccc(Cl)cc1` was “inactive”; that for `CCCCN(CCCCO)N=O` was “inactive”. For `CN(C)P(=O)(N(C)C)N(C)C` the value was “inactive”. For `CCN(CC)N=O` the value was “inactive”; for `C[C@]12CC[C@H]3[C@@H](CCC4=CC(=O)CC[C@@H]43)[C@@H]1CC[C@@H]2O`, “inactive”.

`Nc1ccccc1`: the Potency entry was “inactive”. For `CCCCCCn1cc[n+](C)c1` the value was “inactive”. For the compound `Cc1cc(Cl)ccc1O`, the Potency entry is “inactive”.

On to `COc1ccc(N)cc1`, for which the Potency result was “inactive”.
